Bioassay records: PubChem, National Center for Advancing Translational Sciences (NCATS)
A selection: hits, their analogues and other compounds. The true share with any hit is near 7.4%.
ELG1 genotox = qHTS screen for small molecules that induce genotoxicity in human embryonic kidney (HEK293T) cells expressing luciferase-tagged ELG1; Potency, µM (series often up to 46 µM), actives largely listed as activators; hit rate 1.3% among 330,000; AID 504466, 2011; HEK293T ELG1-luciferase reporter, luminescence, 16 h; also: nearly all actives have a fitted effect of over 60% in size
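Luminescence read-out: rising ELG1-luciferase signal, reflecting elevated ELG1 protein under genetic stress, flags genotoxic compounds. Cells were treated for 16 hr at 37 °C before ONE-Glo detection.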
Rab9 promoter act = qHTS Assay for Rab9 Promoter Activators. Huh7 Rab9 promoter-luciferase reporter, luminescence, 24 h. Potency, µM (doses to about 9.22 µM), actives largely listed as activators. hit rate 2.8% among 320,000; also: nearly all actives have a fitted effect of over 60% in size
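Huh7 cells stably carrying Rab9 promoter–luciferase reporter, plated 1500 cells/well, compound added after 2 h and incubated 24 h at 37 °C; luciferase luminescence then read after 10 min with detection reagent.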
NPC1 promoter act = qHTS Assay for NPC1 Promoter Activators. AID 485313, 2010. Potency, µM (doses to about 9.22 µM), actives largely listed as activators. hit rate 2.4% among 320,000. Huh7 NPC1 promoter luciferase reporter, 24 h; also: nearly all actives have a fitted effect of over 60% in size
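Cells: Huh7 expressing luciferase under the NPC1 promoter, 1500/well. Seeded 2 h, compound added, incubated 24 h at 37 °C. Luciferase reagent, 10 min ambient, then luminescence.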
FLuc counter = qHTS profiling assay for firefly luciferase inhibitor/activator using purifed enzyme and Km concentrations of substrates (counterscreen for miR-21 project); Potency, µM (top dose mostly 57.5 µM), hits mostly inhibitors; purified FLuc, Km substrates, luminescence inhibition; Luciferin 4-monooxygenase (Photinus pyralis), P08659; hit rate 6.9% among 360,000; also: nearly all actives have a fitted effect of over 55% in size
Target sequence (P08659 whole entry, looked up): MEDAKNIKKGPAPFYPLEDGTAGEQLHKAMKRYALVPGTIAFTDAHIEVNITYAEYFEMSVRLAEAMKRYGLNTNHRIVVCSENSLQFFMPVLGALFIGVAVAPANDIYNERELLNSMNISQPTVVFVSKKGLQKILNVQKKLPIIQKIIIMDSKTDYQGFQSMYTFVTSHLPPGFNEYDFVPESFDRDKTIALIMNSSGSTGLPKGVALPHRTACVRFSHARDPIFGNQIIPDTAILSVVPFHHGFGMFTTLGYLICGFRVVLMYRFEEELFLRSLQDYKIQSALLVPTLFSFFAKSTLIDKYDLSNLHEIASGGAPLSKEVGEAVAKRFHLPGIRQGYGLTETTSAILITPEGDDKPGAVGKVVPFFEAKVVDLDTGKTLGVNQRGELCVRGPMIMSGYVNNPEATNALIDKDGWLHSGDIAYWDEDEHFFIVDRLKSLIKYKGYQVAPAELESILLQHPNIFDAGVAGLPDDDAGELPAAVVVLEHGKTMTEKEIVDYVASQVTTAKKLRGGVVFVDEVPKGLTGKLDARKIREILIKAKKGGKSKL
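Purified P. pyralis luciferase (10nM final) with 10uM D-luciferin and 10uM ATP (Km levels) in 50mM Tris acetate pH 7.5, 10mM Mg acetate, 0.01% Tween-20, 0.05% BSA; qHTS 6-point titration, ~60 µM downward; luminescence read.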
SMN2 splice up = qHTS Assay for Enhancers of SMN2 Splice Variant Expression. HEK293 SMN2-luciferase splicing reporter, luminescence, 30-36 h. Potency, µM (series often up to 46.1 µM), actives largely listed as activators. hit rate 2.8% among 210,000; also: nearly all actives have a fitted effect of over 55% in size
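qHTS luciferase splicing reporter: luminescence rises when SMN2 exon 7 is included in transfected HEK293 cells. Compound exposure lasted 30-36 h at 37C, with 4.5 mM final sodium butyrate as control, followed by a ONE-Glo read.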
Hits are given with their value; – = inactive; ? = inconclusive; · = no result given; ! = a repeat was not active. Calls follow the shape of the dose curve; as a rule, active = well fitted curve in the direction sought with a large enough effect; inconclusive = small, poorly fitted or top-dose-only effect, or another doubt; inactive = no such curve, though single readings can be large; an effect the other way counts as inactive or inconclusive.

SMILES	ELG1 genotox	Rab9 promoter act	NPC1 promoter act	FLuc counter	SMN2 splice up
C=CCc1c(C)nc2c(-c3ccccc3)cnn2c1N1CCOCC1	10µM	1.6µM	2.8µM	2.4µM	·
Cc1cccc(NC(=S)NNC(=O)c2csc3c2CCC(C)C3)c1 (configuration not stated)	–	?	–	12µM	–
CCC1CN(C(=O)N2CCC(C(=O)Nc3ccccc3OC)CC2)c2ccccc2O1 (configuration not stated)	–	–	–	–	·
Cc1cc(/C=N/NC(=O)c2ccccn2)c(C)n1-c1cccc([N+](=O)[O-])c1	–	–	–	?	–
C/C(=N\Nc1ccc([N+](=O)[O-])cc1)c1cccc(N)c1	–	?	?	19µM	?
Cc1ccc(Cl)cc1N1CCN(C(=O)c2c(C)oc3ncnc(N4CCOCC4)c23)CC1	·	·	·	–	·
CCN(CC(=O)NCc1ccc(F)cc1)C(=O)Cc1ccc(OC)cc1	–	–	–	–	·
C/C(=N\Nc1ccc(C)c(Cl)c1)c1cccnc1	–	?	?	15µM	·
Cc1ccc(NC(=O)c2cc(C)n(-c3cccc(C)c3)c2C)cc1	?	?	–	1.51µM	–
CC(=O)c1sc(NC(=O)CSCc2c(C)noc2C)nc1-c1ccccc1	–	–	–	–	·
O=C(Nc1ccc2c(c1)OCO2)c1ccc[n+]([O-])c1	–	–	–	–	–
N/C(=N\OCc1ccc([N+](=O)[O-])cc1)c1ccncc1	?	–	?	15µM	16µM
COc1ccc(NC(=O)Nc2nnc(-c3ccco3)s2)cc1	?	1.3µM	0.89µM	?	·
COc1ccc(-c2nc(Cn3c(SCc4ccccc4F)nc4cccnc43)c(C)o2)cc1	·	·	·	13µM	·
CC(C)(C)OC(=O)NOCC(=O)N(Cc1ccccc1)CC(O)COc1ccccc1 (configuration not stated)	–	–	–	–	·
COc1cc2c(cc1OC)CN(c1ccc([N+](=O)[O-])cc1Cl)CC2	–	–	–	–	–
O=C(N/N=C/c1cc2c(cc1Br)OCO2)c1cc2ccccc2o1	–	–	–	9.5µM	·
COc1ccc(-c2cc3ccc(O)cc3oc2=O)cc1OC	?	–	?	?	·
O=C(N/N=C/c1ccco1)c1ccc(Br)o1	–	–	–	–	–
Cc1ccc(NCC(=O)N/N=C/c2cccc(Oc3ccccc3)c2)cc1	–	–	–	–	–
O=C(O)c1ccc(-c2nc(-c3ccccc3Cl)cs2)cc1	?	?	?	16.9µM	17.8µM
C/C(=N\Nc1nccnc1Cl)c1ccc(O)cc1	–	–	–	?	·
COc1ccc(NC(=O)Nc2nnc(C(C)C)s2)cc1	?	?	3.5µM	21µM	–
COc1cc2nc(Nc3ccc(F)cc3)nc(N)c2cc1OC	–	–	–	?	–
CC12CCC(=O)N1C(C(=O)NCCN1C(=O)S/C(=C\c3ccccc3Cl)C1=O)CS2 (configuration not stated)	–	–	–	?	·
SMILES	ELG1 genotox	Rab9 promoter act	NPC1 promoter act	FLuc counter	SMN2 splice up
CC(C)(C)c1nnc(NC(=S)Nc2ccccc2)s1	?	3.2µM	3.5µM	9.5µM	13µM
COC(=O)c1c(NC(=O)COc2ccc(Cl)cc2C)sc2c1CCCCC2	·	·	·	–	–
COc1ccc(N2C(=O)S[C@@H]3CS(=O)(=O)C[C@@H]32)cc1	–	–	–	–	–
O=c1c2ccccc2oc2cc(NCCCN3CCOCC3)ccc12	?	3.5µM	4µM	11µM	·
O=C(Nc1cccnc1)c1cc2c(ccc3ccccc32)o1	·	·	·	0.95µM	11µM
O=C(CCc1nc2ccccc2c(=O)[nH]1)N1CCN(S(=O)(=O)c2cccc(F)c2)CC1	–	–	–	–	·
O=C(CCNC(=O)c1ccc(Br)cc1)Nc1cccc(S(=O)(=O)N2CCCC2)c1	–	–	–	–	·
Oc1cccc2ccc(/C=C/c3c(F)cccc3Cl)nc12	15µM	4µM	?	3µM	25µM
O=C(CSc1nc2ccccc2[nH]1)c1ccco1	?	4µM	?	17µM	?
COc1ccc(OCC(=O)Nc2nnc(S(=O)(=O)N3CCCCCC3)s2)cc1	–	–	–	15µM!	·
Cc1ccc(C(=O)N/N=C/c2c[nH]c3ccccc23)o1	?	–	–	24µM	·
O/N=C/c1ccc2ccccc2n1	?	2.82µM	?	?	·
O=Cc1c[nH]c2cccc(OCc3ccccc3)c12	–	–	–	11µM	·
COc1ccc(NC(=O)COc2ccccc2C(=O)NCC(c2ccccc2)N(C)C)cc1Cl (configuration not stated)	–	–	–	–	·
Fc1ccc(N2CCN(c3nc4ccccc4c4nc(-c5ccccc5)nn34)CC2)cc1	·	·	·	–	–
Nn1c(SCc2c(F)cccc2F)nnc1-c1ccccn1	16µM	3.2µM	2µM	13µM	·
Cc1ccccc1N=C1NC(=O)CS1	–	–	–	–	–
O/N=C1\CCCc2ccccc21	–	–	–	–	·
COC(=O)c1ccc(C(=O)OC)c(NC(=O)c2c(-c3ccccc3)noc2C)c1	·	·	·	–	–
CC(=O)Nc1ccc(C(=O)N/N=C/c2ccc(F)cc2)cc1	–	–	–	–	–
CC(C)COC(=O)n1ccc(C(=O)N2CCCCC2)n1	–	–	–	–	–
CC(C)n1c(/N=C/c2c[nH]c3ccccc23)nc2ccccc21	–	–	–	2.7µM	–
CC(=O)Nc1ccc(C2C(=O)c3ccccc3C2=O)cc1	23µM	?	?	2.1µM	·
O=C(Nc1ccccc1Cl)c1ccc(COc2ccc3c(c2)CCC3)cc1	?	?	?	–	6.3µM
COc1ccc(CCC(=O)Nc2nc3ccccc3[nH]2)cc1	?	2.2µM	3.5µM	?	–
SMILES	ELG1 genotox	Rab9 promoter act	NPC1 promoter act	FLuc counter	SMN2 splice up
CC(=O)c1c(C)[nH]c(C(=O)NCCc2cccc(C)c2)c1C	–	?	?	17µM	–
O=C(COC(=O)c1cc(=O)[nH]c2ccccc12)c1ccc(Br)cc1	–	–	–	?	·
Oc1cccc(/C=N/Nc2nn3cnnc3c3ccccc23)c1	–	–	–	8.49µM	·
CC(=O)NC1=NC(=O)/C(=C/c2cc(C)n(-c3cccc(C(=O)O)c3)c2C)S1	–	–	–	15.1µM	·
COc1ccc(-c2cc(C(=O)OCC(=O)NC(C)(C)C)c3ccccc3n2)cc1	–	–	–	12µM	–
CSCCC(NS(=O)(=O)c1ccc(C)cc1C)C(=O)Nc1cccnc1 (configuration not stated)	–	·	·	·	·
COc1ccc(-c2noc(CC(=O)N(C)c3cc(Cl)c(OC)cc3OC)n2)cc1	·	·	·	–	·
COCCNc1oc(-c2ccc(C)cc2)nc1C#N	5.62µM	3.55µM	?	12µM	10µM
CC(C)(C)C1CCC(C(=O)Nc2nccs2)CC1 (configuration not stated)	–	–	?	?	·
O=C(COCc1cc(-c2ccc(F)cc2)on1)Nc1cccc(Cl)c1Cl	·	·	·	–	·
O=C1c2ccccc2CCC1CNCCc1ccc(O)cc1 (configuration not stated)	·	·	·	·	–
